Here are results for seven compounds from PubChem BioAssay (NCI).

Test systems include SR leukemia; RPMI-8226 leukemia; OVCAR-8 ovarian; OVCAR-5 ovarian; OVCAR-4 ovarian; SK-OV-3 ovarian; OVCAR-3 ovarian; HS 578T breast; NCI/ADR-RES ovarian; T-47D breast; BT-549 breast; MDA-MB-435 melanoma; SW-620 colon; MCF7 breast; HCT-116 colon; HCC-2998 colon; KM12 colon; IGROV1 ovarian.
Holding throughout (assay): NCI-60 one-dose screen, 48 h (100 = growth as untreated, 0 = no growth, -100 = all killed)
Holding throughout (settings): 10 µM unless noted

About 83,000 compounds went through this panel and 20% of them were active in at least one assay; those are over-represented in the sample as a whole.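 Step 1: grow cells in 96-well plates. Step 2: add test compound at a single concentration. Step 3: incubate 48 h. Step 4: record percent growth.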 Unmarked numbers belong to inactive results. Calls of active or inactive are those of the source. The calls were made as follows: active = growth percent below 10; inactive = the rest.

`COc1ccc2[nH]cc(-c3nc(-c4cn(C)c5ccncc45)cs3)c2c1`: the growth was -11.2% (active) in the test with SR leukemia; -40.3% (active) in the test with RPMI-8226 leukemia; -9.37% (active) in the test with OVCAR-8 ovarian; 103% in the test on OVCAR-5 ovarian; 24.1% in the test on OVCAR-4 ovarian; 112% with SK-OV-3 ovarian. Moreover, the growth with OVCAR-3 ovarian is 117%; in the test on HS 578T breast, 101%; in the test on NCI/ADR-RES ovarian, 62.1%; with T-47D breast, 92.1%; in the test with BT-549 breast it was 85.1%; in the test with MDA-MB-435 melanoma, 64.7%. The growth in the test on SW-620 colon was -56.9% (active); in the test on MCF7 breast, -39.4% (active); in the test with HCT-116 colon, -83.8% (active); in the test with HCC-2998 colon, -38.9% (active); in the test with KM12 colon, -31.8% (active).
Regarding `C#CC#CC#CC#CC#CC#CC#CC#CC[C@H]1OC[C@H](COC(=O)O[C@@H](C(=O)O[C@H]2C[C@@]3(O)[C@@H](OC(=O)c4ccccc4)[C@@H]4[C@]5(OC(C)=O)CO[C@@H]5C[C@H](O)[C@@]4(C)C(=O)[C@H](OC(C)=O)C(=C2C)C3(C)C)[C@@H](NC(=O)c2ccccc2)c2ccccc2)O1`, the growth with SR leukemia is 25.8%; in the test with RPMI-8226 leukemia it was 16%; with OVCAR-8 ovarian it was 52.7%; with OVCAR-5 ovarian it was 38.4%; in the test on OVCAR-4 ovarian, 60.7%; with SK-OV-3 ovarian it was 66.2%. In addition, the growth with IGROV1 ovarian is 48.1%; in the test on HS 578T breast it was 43.7%; with NCI/ADR-RES ovarian, 106%; in the test with T-47D breast, 40.6%; in the test on BT-549 breast it was 53.2%; in the test on MDA-MB-435 melanoma it was -57.8% (active). For the same compound, the growth in the test on SW-620 colon was 38%; in the test on MCF7 breast, 24.4%; in the test on HCT-116 colon, 15.5%; with HCC-2998 colon it was 38.2%; in the test with KM12 colon it was 18%.
As to `O=C(CCCCCCN1CC(=O)N2[C@@H](C3CCCCC3)c3[nH]c4ccccc4c3C[C@H]2C1=O)NO`, the growth with SR leukemia was 11.5%; in the test on RPMI-8226 leukemia it was 39.5%; in the test on OVCAR-8 ovarian, 54.1%; with OVCAR-5 ovarian, 66.6%; in the test on OVCAR-4 ovarian it was 84.6%; in the test on SK-OV-3 ovarian, 71.5%. In addition, the growth in the test on IGROV1 ovarian is 29%; with HS 578T breast, 70.2%; in the test with NCI/ADR-RES ovarian it was 105%; in the test on T-47D breast, 44.2%; in the test with BT-549 breast, 80.6%; with MDA-MB-435 melanoma, 60.6%. Further, the growth in the test on MCF7 breast is 51.6%; in the test with HCT-116 colon, 27%; in the test on HCC-2998 colon it was 94%; in the test on KM12 colon, 81.3%.
`Cn1cc(/C=C2/C(=O)Nc3ccccc32)c2ccccc21`: the growth was 94.9% in the test on SR leukemia; 60.5% with RPMI-8226 leukemia; 95.5% with OVCAR-8 ovarian; 106% in the test with OVCAR-5 ovarian; 86.2% in the test with OVCAR-4 ovarian; 90.4% in the test with SK-OV-3 ovarian. The growth in the test with OVCAR-3 ovarian is 90.2%; in the test on HS 578T breast, 89.3%; in the test on NCI/ADR-RES ovarian it was 84.7%; with T-47D breast it was 64.7%; in the test on BT-549 breast, 88.4%; with MDA-MB-435 melanoma, 106%. Moreover, the growth was 102% in the test on SW-620 colon; 69.2% with MCF7 breast; 90.4% with HCT-116 colon; 98.2% in the test on HCC-2998 colon; 14.8% in the test on KM12 colon.
With `CN1CCN(Cc2ccc(NC(=O)c3cncc(C#Cc4cncc5ncccc45)c3)cc2C(F)(F)F)CC1`, the growth in the test with SR leukemia is -37.7% (active); in the test on RPMI-8226 leukemia, 9.58% (active); with OVCAR-8 ovarian, 28.1%; in the test on OVCAR-5 ovarian, 25.2%; in the test on OVCAR-4 ovarian, 17.3%; in the test with SK-OV-3 ovarian it was -3.03% (active). Besides, the growth was 36.3% in the test on OVCAR-3 ovarian; -5.88% (active) in the test with HS 578T breast; 30.9% with NCI/ADR-RES ovarian; 60.9% in the test with T-47D breast; 38.6% in the test on BT-549 breast; 10.6% in the test with MDA-MB-435 melanoma. Besides, the growth in the test on SW-620 colon is -26.7% (active); with MCF7 breast, 13.7%; in the test on HCT-116 colon it was -58.3% (active); with HCC-2998 colon, 13.9%; in the test with KM12 colon, 10.7%.
With `CN1CCN(c2ccc3c(c2)nc(NNC(=O)c2cnccn2)c2cccn23)CC1`, the growth in the test with SR leukemia was 15%; in the test on RPMI-8226 leukemia it was 45.3%; with OVCAR-8 ovarian, 20.9%; in the test on OVCAR-5 ovarian it was 49.3%; in the test on OVCAR-4 ovarian it was 25%; in the test with IGROV1 ovarian it was 15.6%. For the same compound, the growth in the test on OVCAR-3 ovarian was 13.9%; in the test on HS 578T breast it was 75.4%; in the test with NCI/ADR-RES ovarian, 16.9%; in the test with T-47D breast, 37.9%; with BT-549 breast, 41.2%; in the test on MDA-MB-435 melanoma, 32.6%. Besides, the growth in the test on SW-620 colon was 34.1%; in the test on MCF7 breast, 13.8%; in the test with HCT-116 colon it was 23.1%; in the test with HCC-2998 colon it was 47.8%; in the test on KM12 colon, 19.3%.
With `Cc1nc2sc(C(=O)Nc3ccc(Cl)cc3)c(N)c2cc1C(O)c1ccccc1` (stereo not drawn), the growth with SR leukemia is 11%; in the test on RPMI-8226 leukemia, 15.5%; with OVCAR-8 ovarian, 49.7%; with OVCAR-5 ovarian, 59.6%; with OVCAR-4 ovarian it was 64.9%; in the test on SK-OV-3 ovarian it was 51.3%. The growth in the test with OVCAR-3 ovarian is 5.14% (active); in the test on HS 578T breast it was 26.8%; with NCI/ADR-RES ovarian, 25.8%; in the test with T-47D breast it was 40.8%; in the test on BT-549 breast, 59.2%; in the test on MDA-MB-435 melanoma, -12.6% (active). Also, the growth with SW-620 colon was 25.1%; in the test on MCF7 breast, 21.1%; in the test on HCT-116 colon it was 25.9%; in the test on HCC-2998 colon it was 62.5%; in the test with KM12 colon, 21.7%.
